In PubChem BioAssay (NCI):
The panel holds about 83,000 compounds, 20% with a hit somewhere; the sample as a whole holds those more often.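 Each cell line was grown in a 96-well plate and treated with one concentration of compound for 48 hours. Values below 10 were considered active.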 Activity calls are given as the source filed them.

Tests used:
Test in all cases: NCI-60 one-dose screen, 48 h (100 = growth as untreated, 0 = no growth, -100 = all killed)
Conditions in all cases: 10 µM
BT-549 breast = system: BT-549 breast
MDA-MB-435 melanoma = system: MDA-MB-435 melanoma
SW-620 colon = system: SW-620 colon
MCF7 breast = system: MCF7 breast
HCT-116 colon = system: HCT-116 colon
HCC-2998 colon = system: HCC-2998 colon

Measured: growth

CCC(=O)N1C/C(=C/c2ccc(OC)cc2)C(=O)/C(=C/c2ccc(OC)cc2)C1
active: MDA-MB-435 melanoma -28.1% | SW-620 colon -50.1% | MCF7 breast -4.78% | HCT-116 colon -70.8% | HCC-2998 colon -84%
inactive: BT-549 breast 13.2%

CC/C(=C(/c1ccc(OCCN(C)C)cc1)c1ccc(OC(=O)CCC(=O)c2c(C)[nH]c(/C=C3\N=C(c4ccc[nH]4)C=C3OC)c2C)cc1)c1ccccc1
inactive: BT-549 breast 48.4% | MDA-MB-435 melanoma 14% | HCC-2998 colon 41.6%
active: SW-620 colon -42% | MCF7 breast -12.1% | HCT-116 colon 5.92%

COc1ccc(-c2nc(-c3nc4cc(Cl)c(Cl)cc4[nH]3)c3ccccn23)cc1
inactive: BT-549 breast 71.9% | MDA-MB-435 melanoma 65.2% | SW-620 colon 79.6% | MCF7 breast 69.6% | HCT-116 colon 24.8% | HCC-2998 colon 76.4%

N=C(N)c1ccc(-c2ccc(-c3cccs3)s2)s1
active: MDA-MB-435 melanoma -88.5% | SW-620 colon -66.4% | MCF7 breast -65% | HCT-116 colon -87% | HCC-2998 colon -80.3%
inactive: BT-549 breast 66.9%

O=C1/C(=C\c2ccc(Br)cc2)CN(C(=O)c2ccccc2F)C/C1=C\c1ccc(Br)cc1
active: BT-549 breast -0.615% | MDA-MB-435 melanoma -44.9% | SW-620 colon -56.4% | MCF7 breast -33.5% | HCT-116 colon -76.1% | HCC-2998 colon -81.3%

N=C(N)c1ccc(-c2ccc(-c3cccs3)s2)cc1
active: MDA-MB-435 melanoma -85.9% | SW-620 colon -66.2% | MCF7 breast -79.4% | HCT-116 colon -67.1% | HCC-2998 colon -69.5%
inactive: BT-549 breast 93.2%

COc1cccc(Cn2c(-c3nonc3N)nc3ccccc32)c1
inactive: BT-549 breast 47.9% | SW-620 colon 14.4% | MCF7 breast 15.5% | HCT-116 colon 18.3% | HCC-2998 colon 23.7%
active: MDA-MB-435 melanoma -73.9%

O=C1/C(=C\c2ccc(F)cc2)CN(C(=O)c2ccccc2)C/C1=C\c1ccc(F)cc1
active: MDA-MB-435 melanoma -39.4% | SW-620 colon -44.4% | MCF7 breast 1.32% | HCT-116 colon -55.3%
inactive: BT-549 breast 34.9% | HCC-2998 colon 16.4%

C#Cc1ccc(-n2c(/C=C/c3ccc(C(F)(F)F)cc3)nc3ncccc3c2=O)cc1
inactive: BT-549 breast 24.8% | MCF7 breast 14.9% | HCC-2998 colon 18.7%
active: MDA-MB-435 melanoma 6.06% | SW-620 colon -12.3% | HCT-116 colon 1.75%

COc1ccc(Nc2ncnc3c2c(SC)nn3-c2ccccc2)cc1
inactive: BT-549 breast 96.5% | MDA-MB-435 melanoma 97.8% | SW-620 colon 103% | MCF7 breast 103% | HCT-116 colon 89.2% | HCC-2998 colon 103%

O=C1/C(=C\c2ccccc2)CN(C(=O)c2ccccc2F)C/C1=C\c1ccccc1
active: BT-549 breast -24.6% | MDA-MB-435 melanoma -35.6% | SW-620 colon -71.7% | MCF7 breast -37.6% | HCT-116 colon -84.8% | HCC-2998 colon -84.1%

c1ccc(CNc2ncnc3scc(-c4cccs4)c23)nc1
inactive: BT-549 breast 63.7% | MDA-MB-435 melanoma 63.7% | SW-620 colon 86.1% | MCF7 breast 67.1% | HCT-116 colon 66.5% | HCC-2998 colon 106%

C#Cc1ccc(-n2c(/C=C/c3ccc(O)c(OC)c3)nc3ncccc3c2=O)cc1
inactive: BT-549 breast 95.5% | MDA-MB-435 melanoma 71.2% | SW-620 colon 102% | MCF7 breast 89.1% | HCT-116 colon 97.4% | HCC-2998 colon 112%

CC(=O)O[C@]1(C)CC[C@H]2[C@H](CNCCc3ccc(Cl)cc3)C(=O)O[C@@H]2C2=C(C)C(=O)C[C@H]21
inactive: BT-549 breast 108% | MDA-MB-435 melanoma 88% | SW-620 colon 82% | MCF7 breast 68.4% | HCT-116 colon 83.9% | HCC-2998 colon 94.6%

Cc1ccc(C(=O)N2C/C(=C/c3ccccc3)C(=O)/C(=C/c3ccccc3)C2)cc1
inactive: BT-549 breast 49.2% | SW-620 colon 15.8%
active: MDA-MB-435 melanoma -14.1% | MCF7 breast 7.53% | HCT-116 colon -55.5% | HCC-2998 colon -48%

CC1(C)Cc2c(sc3ncn4nc(-c5ccc(O)cc5)nc4c23)CO1
inactive: BT-549 breast 65.1% | MDA-MB-435 melanoma 77.4% | SW-620 colon 94.5% | MCF7 breast 66.5% | HCT-116 colon 81.7% | HCC-2998 colon 118%

Cc1ccc(C(=O)N2C/C(=C/c3ccc(F)cc3)C(=O)/C(=C/c3ccc(F)cc3)C2)cc1
inactive: BT-549 breast 92.5% | MDA-MB-435 melanoma 84.5% | SW-620 colon 82.4% | MCF7 breast 37.7% | HCT-116 colon 10.6% | HCC-2998 colon 108%

N#CCCN1C/C(=C/c2ccc(Cl)cc2)C(=O)/C(=C/c2ccc(Cl)cc2)C1
active: BT-549 breast -24.5% | MDA-MB-435 melanoma -66.5% | SW-620 colon -48.4% | MCF7 breast -10.2% | HCT-116 colon -54.5% | HCC-2998 colon -84.6%

COc1cc(NC(=O)CCSc2nc3ccc(C)cc3c(=O)n2Cc2ccccc2)cc(OC)c1OC
inactive: BT-549 breast 95.5% | MDA-MB-435 melanoma 92.1% | SW-620 colon 84.5% | MCF7 breast 77.6% | HCT-116 colon 35% | HCC-2998 colon 112%

N=C(N)c1ccc(-c2ccc(-c3cccs3)o2)cc1
active: MDA-MB-435 melanoma -49.3% | SW-620 colon -47.9% | MCF7 breast 3.09% | HCT-116 colon 7.25% | HCC-2998 colon -66%
inactive: BT-549 breast 85.2%
